Data on 26 molecules can be found in PubChem BioAssay (NCATS).

A short description of experiment [1]: Viability qHTS for spleen associated tyrosine kinase inhibitor (SYKi) naive MV4-11 cells (AID 1963823). Also: nearly all actives have a fitted effect of over 40% in size. Also: potency is read from the fitted curve at half-maximal effect. In outline: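 In this viability screen, compounds acted on SYK inhibitor naive MV4-11 cells for three days (72 hr, 37 C). Remaining viable cells were measured by CellTiter-Glo luminescence following a 10 min room-temperature development.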
(Quantitative high-throughput screening tests each substance at several concentrations.)

A short description of experiment [2]: Quantitative highthroughput screen to assess conditional lethalithy of NOMO1 cells grown in RPMI1640 with untreated serum (RPMI+s) (AID 1963876).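 Also: 100% = DMSO wells and 0% = empty wells without cells; nearly all actives have a fitted effect of over 35% in size.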 In outline:
(§1)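 Each medium arm—HPLM with 10% dialyzed FBS, or RPMI1640 with 5 mM glucose and 10% untreated or dialyzed FBS—was screened against an 11-point, 3-fold compound titration for 48 h at 37 °C, with CellTiter-Glo luminescence as endpoint.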

Experiment [3] can be described thus: Quantitative highthroughput screen to assess conditional lethalithy of NOMO1 cells grown in RPMI1640 with dialyzed fetal bovine serum (RPMI+ds) (AID 1963877).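 Also: series mostly up to about 46 µM; 100% = DMSO control wells and 0% = empty wells; nearly all actives have a fitted effect of over 30% in size.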 In outline:
as §1

Experiment [4] is described as follows: Quantitative highthroughput screen to assess conditional lethalithy of P12 Ichikawa cells grown in Human Plasma-Like Medium with dialyzed fetal bovine serum (HPLM+ds) (AID 1963879). Also: nearly all actives have a fitted effect of over 35% in size. Also: potency is read from the fitted curve at half-maximal effect. As to Viability: series mostly up to about 46 µM. The conditions noted are these: Potency: viability. In outline:
as §1

Experiment [5] can be described thus: Quantitative highthroughput screen to assess conditional lethalithy of P12 Ichikawa cells grown in RPMI1640 with dialyzed fetal bovine serum (RPMI+ds) (AID 1963880).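 Also: 100% = DMSO wells and 0% = empty wells on each plate; nearly all actives have a fitted effect of over 35% in size.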 The conditions noted are these: Potency: P12-Ichikawa viability. In outline:
as §1

Experiment [6] is described as follows: Quantitative highthroughput screen to assess conditional lethalithy of P12 Ichikawa cells grown in RPMI1640 with untreated serum (RPMI+s) (AID 1963881). Also: nearly all actives have a fitted effect of over 35% in size. Also: potency is read from the fitted curve at half-maximal effect.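 As to Viability: series mostly up to about 46 µM; 100% = DMSO wells and 0% = empty wells without cells.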 The conditions noted are these: Potency: viability. In outline:
as §1

A short description of experiment [7]: Quantitative highthroughput screen to assess conditional lethalithy of SEM cells grown in Human Plasma-Like Medium with dialyzed fetal bovine serum (HPLM+ds) (AID 1963882). Also: nearly all actives have a fitted effect of over 35% in size. Also: potency is read from the fitted curve at half-maximal effect. As to Viability: series mostly up to about 46 µM. In outline:
as §1

Experiment [8] can be described thus: Quantitative highthroughput screen to assess conditional lethalithy of SEM cells grown in RPMI1640 with unreated serum (RPMI+s) (AID 1963883). Also: nearly all actives have a fitted effect of over 35% in size. Also: potency is read from the fitted curve at half-maximal effect.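 As to Viability: 100% = DMSO wells and 0% = empty wells without cells.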 In outline: as §1
Experiment [9] in a line: Quantitative highthroughput screen to assess conditional lethalithy of SEM cells grown in RPMI1640 with dialyzed fetal bovine serum (RPMI+ds) (AID 1963884). Also: nearly all actives have a fitted effect of over 35% in size. Also: potency is read from the fitted curve at half-maximal effect.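 As to Viability: series mostly up to about 46 µM; 100% = DMSO control wells and 0% = empty wells without cells.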 In outline:
as §1

The nature of experiment [10]: Cellular viability qHTS for adrenocortical cancer (ACC) cell line SW-13 (AID 1963989). Also: nearly all actives have a fitted effect of over 65% in size. Also: potency is read from the fitted curve at half-maximal effect.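 As to activity (max response): cells grown in serum-free medium with ITS supplement; % is scaled to controls: 0 for no effect and ±100 for the full control effect.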 Conditions: SW-13 ACC cells viability, CellTiter-Glo, 48 h; activity (max response): hits give low values. In outline: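 Luminescent ATP read-out (CellTiter-Glo, 20 min at room temperature) measured metabolically competent SW-13 cells after 48 h compound treatment. Final concentrations spanned up to 46 uM; bortezomib served as positive control.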

Experiment [11] can be described thus: Cellular viability qHTS for adrenocortical cancer (ACC) cell line NCI-H295R (AID 1963990). Also: nearly all actives have a fitted effect of over 60% in size. Also: potency is read from the fitted curve at half-maximal effect. In outline:
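IC50 and maximal efficacy derive from four-parameter logistic modelling of titration curves, with reads scaled between DMSO-only wells (0%) and doxorubicin hydrochloride (100% inhibition). Compounds spanned up to 46 uM over 48 h.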

Experiment [12] can be described thus: Quantitative highthroughput screen to assess conditional lethalithy of NOMO1 cells grown in Human Plasma-Like Medium with dialyzed fetal bovine serum (HPLM+ds) (AID 1963878). In outline: as §1

Values joined by “and” are separate entries in the source; they are usually repeats but may differ in a detail not shown here. Equal values may be shown once. Records with an inconclusive call do not appear. A number with no mark means an inactive call. Active and inactive are the calls of the source. Calls follow the shape of the dose curve; as a rule, active = well fitted curve in the direction sought with a large enough effect; inconclusive = small, poorly fitted or top-dose-only effect, or another doubt; inactive = no such curve, though single readings can be large; an effect the other way counts as inactive or inconclusive.

`Cc1ccccc1C(OCCN(C)C)c1ccccc1` (stereo not drawn): the Potency entry in experiment [1], in experiment [2], in experiment [3], in experiment [4], in experiment [5] and in experiment [6] was “inactive” throughout. Besides, the Potency result in experiment [7], in experiment [8], in experiment [9] and in experiment [11] was “inactive” throughout. In addition, the activity (max response) in [10] is 14.3%.
As to `COC(=O)Nc1nc2ccc(C(=O)c3ccc(F)cc3)cc2[nH]1`, the Potency in experiment [1] was 731 nM (active) and 332 nM (active); in experiment [10] it was 0.355 µM (active); in experiment [11], 112 nM (active). The Potency entry in [2] and in experiment [3] was “inactive” in each case.
In the case of `Cc1cccc(Nc2ccncc2S(=O)(=O)NC(=O)NC(C)C)c1`, the Potency entry in experiment [1], in [2], in experiment [3], in experiment [5], in experiment [6] and in experiment [7] was “inactive” in each case. Besides, the Potency entry in [8], in [9] and in experiment [11] was “inactive” each time. Moreover, the activity (max response) in experiment [10] is -3.35%.
Take `CCCS(=O)(=O)Nc1ccc(F)c(C(=O)c2c[nH]c3ncc(Cl)cc23)c1F`: the Potency was 11.6 µM (active) in experiment [1], 9.35 µM (active) in experiment [7], 11.8 µM (active) in experiment [8] and 13.2 µM (active) in [9].
Consider `O=S(=O)(O)c1ccc2cc(N=Nc3cc(S(=O)(=O)O)c4cccnc4c3O)ccc2c1`, for which the Potency result in [1] was “inactive”. In addition, the activity (max response) in experiment [10] was -15.7%.
For `O=C(NOCC1CC1)c1ccc(F)c(F)c1Nc1ccc(I)cc1Cl`, the Potency in experiment [1] was 3.76 µM (active); in experiment [6], 2.64 µM (active); in [7], 7.43 µM (active); in experiment [10], 10.3 µM (active) and 4.47 µM (active); in [11] it was 3.26 µM (active) and 6.31 µM (active).
On to `Cc1oc(-c2ccccc2)nc1CCC(=O)c1ccc(CC2SC(=O)NC2=O)cc1` (stereo not drawn), for which the Potency result in [1] was “inactive”. Also, the activity (max response) in experiment [10] is -12.1%.
As to `C[C@@H]1CN(CC(=O)Nc2ccc3c(c2)Cc2cccc(-c4cc(=O)cc(N5CCOCC5)o4)c2S3)C[C@H](C)O1`, the Potency is 8.33 µM (active) in [1] and 28.2 µM (active) in [10].
Take `NC(=O)c1ccc2[nH]ccc2c1`: the Potency entry in [1] and in [11] was “inactive” in each case. The Potency in experiment [9] is 18.7 µM (active). The activity (max response) in experiment [10] was -8.13%.
Regarding `CN(C)C(=O)c1cc2cnc(Nc3ccc(N4CCNCC4)cn3)nc2n1C1CCCC1`, in experiment [1], the Potency was 2.31 µM (active). In addition, the activity (max response) in experiment [10] was -9.21%.
Take `CN1CCC(Nc2ncc3ncnc(Nc4ccc(F)c(Cl)c4)c3n2)CC1`: the Potency in [1] is 9.44 µM (active) and 9.2 µM (active); in experiment [10], 18.4 µM (active).
For the molecule `O=C(O)c1ccc(CCCc2ccc(OCCc3ccc(F)cc3)cc2)o1`, the values for the Potency in experiment [1] and in [10] were 5.17 µM (active) and 17.8 µM (active), respectively.
For the molecule `Nc1ncnc2c1c(-c1cccc(OCc3ccccc3)c1)cn2C1CC(CN2CCC2)C1` (stereo not drawn), the Potency in experiment [1] is 0.58 µM (active). The Potency result in [4], in [5], in [6] and in experiment [11] was “inactive” in each case. In addition, in [10], the activity (max response) is 12.1%.
Take `CCn1c(=O)c2c(nc(C=Cc3ccc(OC)c(OC)c3)n2C)n(CC)c1=O`: the Potency entry in [1], in experiment [4], in [5], in experiment [6], in experiment [7] and in [8] was “inactive” throughout. Moreover, the Potency result in experiment [9] and in experiment [11] was “inactive” each time. Besides, the activity (max response) in experiment [10] is 1.29%.
Consider `Cc1cc2nc3c(=O)[nH]c(=O)nc-3n(C[C@H](O)[C@H](O)[C@H](O)CO)c2cc1C`, for which the Potency result in experiment [1] was “inactive”. Moreover, the activity (max response) in [10] was 8.72%.
The corresponding values for `COC(=O)[C@H]1[C@H]2C[C@@H]3c4[nH]c5cc(OC)ccc5c4CCN3C[C@H]2C[C@@H](OC(=O)COc2ccc(OC)cc2)[C@@H]1OC` are “inactive” and -9.25%.
Take `c1nc2nc(Nc3ccc(N4CCOCC4)cc3)nc(NC3CCCCC3)c2[nH]1`: the Potency was 224 nM (active) and 209 nM (active) in experiment [1]; 14.8 µM (active) in experiment [12]; 3.32 µM (active) in experiment [4]; 2.64 µM (active) in experiment [6]; 2.35 µM (active) in experiment [8]; 2.35 µM (active) in [9]. Moreover, the Potency in experiment [11] was 2820 nM (active).
Turning to `CC(N)C12CC3CC(CC(C3)C1)C2` (stereo not drawn), the Potency entry in [1], in experiment [7], in experiment [9] and in experiment [11] was “inactive” each time. Also, the Potency in experiment [4] was 26.4 µM (active).
For `Clc1ccc2c(c1)Nc1ccccc1S2`, the Potency result in [1] was “inactive”. The activity (max response) in [10] was -11.9%.
For `Cn1c(=O)c2c(ncn2CCO)n(C)c1=O`, the Potency entry in experiment [1] was “inactive”. Also, the activity (max response) in experiment [10] was -10.8%.
The corresponding values for `CC(C)(C)C(=O)OCOC(=O)[C@@H]1N2C(=O)[C@@H](NC(=O)[C@H](N)c3ccccc3)[C@H]2SC1(C)C` are “inactive” and 8.43%.
The corresponding values for `Cc1sccc1Br` are “inactive” and -3.04%.
Take `CCN(CCCOc1ccc2c(Nc3cc(CC(=O)Nc4cccc(F)c4)[nH]n3)ncnc2c1)CCOP(=O)(O)O`: the Potency in experiment [1] is 23.1 nM (active) and 186 nM (active). The activity (max response) in experiment [10] is -30.5%.
Regarding `C=CCCCCCCCCC(=O)O`, the Potency result in experiment [1] was “inactive”. The activity (max response) in experiment [10] was 9.7%.
The corresponding values for `C#C[C@]1(O)CC[C@H]2[C@@H]3CCC4=CC(=O)CC[C@@H]4[C@H]3CC[C@@]21C` are “inactive” and 2.7%.
`CCn1c(N)c(C(=O)NC)c(=O)c2ccc(C#CC(C)(O)COC)nc21` (stereo not drawn): the Potency in experiment [1] is 4.17 µM (active). The activity (max response) in [10] is 12.5%.
